Test results as given in paper PMC12136788.
Where a chain is given by its changes, count along the chain named. The full ranking holds about 5,800 sequences; the median of “enrichment r” is about 0.54, and the highest 2% start at about 16. What follows is part of a selection rich in the highest values, with near analogues and random picks from the rest.

B1: chr10:74136666:74136778:-|CDS|ENSG00000185009|unk|FALSE|unique (ssRNA)
RNA: GGGAGUUCUACAGUCCGACGAUCUUCAGAGGCUGCAAUUAAGGAUAAUGUGGUCAUAGUAUAUGAACUCUUAGAAGAAAUGUUAGACAAUGGAUUUCCACUGGCUACCGAAUCUAACAUUUUGAAAGAAUUGAUUAAACCACCCAACAGAGGAUUGAGCAUCA
B2: chr1:94529602:94529703:-|3pUTR|ENSG00000117525|msi1|total|mutant (ssRNA)
RNA: GGGAGUUCUACAGUCCGACGAUCUGGAAGGAAAUUGGGUGCAUUUCCCGGACUUUUCUAACAUAUGUCUAUAAUACCGUGUUCCGGUUCUUUUUUUUUUCAGGAAUACAUUUGGAAAUUCAAAACAAUUGGCAAACUUUGUAUCAACAGAGGAUUGAGCAUCA
B3: chr1:93888438:93888539:-|3pUTR|ENSG00000023909|msi1|FALSE|unique (ssRNA)
RNA: GGGAGUUCUACAGUCCGACGAUCAGAUAUUUUUCCUGUCAUUGAUGAGAUAUAUCAGAGUAACUGGAGUAGCUGGGAUUUACUAGUAGUGUAAAUAAAAUUCACUCUUCAAUACAUGAAUGGAAACUUAAAUUUUUUUUUAUGCAACAGAGGAUUGAGCAUCA
B4: chr12:49764829:49764866:+|3pUTR|ENSG00000139644|msi1_unk|FALSE|overlapping (ssRNA)
RNA: GGGAGUUCUACAGUCCGACGAUCACUUUUAAAGAAAAUACCUAACAGAUUUUUAAUAUAGUUAUCUCUACCACUUUCUUUUCUAGUUUCUUGAUUUUCAGCUCAGGCUGCAUUCUAACUCAUACUGUGAAGACAAAGGUGUUUCAACAGAGGAUUGAGCAUCA
B5: chr1:93888438:93888539:-|3pUTR|ENSG00000023909|msi1|total|mutant (ssRNA)
RNA: B3 RNA with U69C, A70C, U83C, A84C, U86C, A87C
B6: chr3:125228010:125228111:-|3pUTR|ENSG00000163848|msi1|total|mutant (ssRNA)
RNA: GGGAGUUCUACAGUCCGACGAUCAGUUCUCUUCAUAUUUCAUAACUACAUUUCAAUAAUUCUAAACUUUCUACAUUGAUUUUCCGAUACUUAUUUUUCAAGCUUGGUUUCUCAGCUGAUCAGAUGAAUUUAUUCAACUUCAAUCAACAGAGGAUUGAGCAUCA
B7: chr3:125228010:125228111:-|3pUTR|ENSG00000163848|msi1|FALSE|unique (ssRNA)
RNA: B6 RNA with C83U, C84A
B8: chr5:43295829:43295944:-|CDS|ENSG00000112972|unk|FALSE|unique (ssRNA)
RNA: GGGAGUUCUACAGUCCGACGAUCAAUAUCCUAGCUUUAUUCUAAAGUCAAACUUUAAAAUUUCAUGGCUUAUAUGAAUUUCAUAGUUUCCUUGGACUUCUCUUUCAGAGGGAAAUGAUAAAGAUUUUACCUUGAAUGAUUUUGCAACAGAGGAUUGAGCAUCA
B9: ENSG00000100485:stop:overlap|stop_codon|ENSG00000100485|stop_codon|NA|stop_codon (ssRNA)
RNA: GGGAGUUCUACAGUCCGACGAUCAUAUAUAUACACAUAUAUAUACACACACACACACAUUUUAUGUGUCAGUUUUCAAUAUAUAGUUAACACAAAAGCUCUCAGCUUUUAAUUCAAAUAUAGGGAAUAUUUUUAACUUCACAGCAACAGAGGAUUGAGCAUCA
B10: chr11:58422334:58423261:-|CDS|ENSG00000172365|control|control|control (ssRNA)
RNA: GGGAGUUCUACAGUCCGACGAUCACACACUAGUGAGGUGAUUCUGGUUUUUAUGUCAAGCUUUAAUAUCUUUUUUGUUCUUCUAGUUAUCUUUAUCUCCUACUUGUUCAUAUUCAUCACCAUCUUGAAGAUGCAUUCAGCUAACAACAGAGGAUUGAGCAUCA
B11: chr12:64147824:64147925:+|3pUTR|ENSG00000196935|unk|FALSE|unique (ssRNA)
RNA: GGGAGUUCUACAGUCCGACGAUCCAUCUCUGUGGUGUCUUUGUUCCUUUCCUUUCAUUCAUCACUACUUUCUCCUUGACAGCUAGCUUGCAUUAAAUAAUGUGAAACUUUUACCUUUAAAAUAUUUUUUUAUCUCACUUUCAUCAACAGAGGAUUGAGCAUCA
B12: chr1:162785649:162785750:+|3pUTR|ENSG00000162733|unk|FALSE|unique (ssRNA)
RNA: GGGAGUUCUACAGUCCGACGAUCUGAAUGUUGUUUUUUUGAAUGAACAUAAGAUAGAAACAAAAACUUCUCAUCCAGUUAACUAGAGUGAAUGUAGGGAGAAUUGUUUUGCUUGUAACAUGGAGAGUUUAUUUUCAAGUGAGGCAACAGAGGAUUGAGCAUCA
B13: chr15:77046258:77046342:-|3pUTR|ENSG00000140391|msi1_unk|FALSE|overlapping (ssRNA)
RNA: GGGAGUUCUACAGUCCGACGAUCAAAAAUAUUUACUGUAGUCCAAUAAGAUAGCAGCUGUACAAAAUGACUAAAAUAGAUUGUAGGAUCAUAUGGCGUAUAUCUUGGUUCAUCUUCAAAAUCAGAGACUGAGCUUUGAAACUACAACAGAGGAUUGAGCAUCA
B14: chr2:128192346:128192447:+|3pUTR|ENSG00000136731|msi1|FALSE|unique (ssRNA)
RNA: GGGAGUUCUACAGUCCGACGAUCAGAAAAUGAUGUUACCACUAAAAUAUUUUCUCCAAGAAGGCAUACUGUAACAGAAAAGAUAGGUAAGAUAUUUUUUUCCCAAGAAGUAAGAAUUGAUUGUGCUGAAUGUUCAAACUCUGGCAACAGAGGAUUGAGCAUCA
B15: chr16:3727831:3727932:-|CDS|ENSG00000005339|unk|FALSE|bound_elsewhere (ssRNA)
RNA: GGGAGUUCUACAGUCCGACGAUCCGUCUCACCCCAGACUGGUUCCCCCCACCCCGGACUCGCAGUCACCAUGGCCAGCUCCAUAGAUCAGGGACACUUGGGGAACCCCGAACAGAGUGCAAUGCUCCCCCAGCUGAACACCCCCAACAGAGGAUUGAGCAUCA
B16: chr16:30193532:30193793:-|CDS|ENSG00000169627|control|control|control (ssRNA)
RNA: GGGAGUUCUACAGUCCGACGAUCGCCUUAGUAAGGGCGGAAGUGAGUUUUCCAGCGGAAGUGGCUCCUGUAAGGCAGCAAGGUAGCGUGGCCGGCGCCCGAGCUGGGGUUGUGUCCCUGCUGGGCUGCCGUUCCAGCUGGACUCAACAGAGGAUUGAGCAUCA
B17: chrX:101412715:101412817:+|CDS|ENSG00000126945|unk|FALSE|unique (ssRNA)
RNA: GGGAGUUCUACAGUCCGACGAUCGGGUAUGGAGGCUAUGAUGACUAUGGUGGCUAUAAUGAUGGAUAUGGCUUUGGGUCUGAUAGAUUUGGAAGAGACCUCAAUUACUGUUUUUCAGGAAUGUCUGAUCAUAGAUACGGAGAUCAACAGAGGAUUGAGCAUCA
B18: chr11:28036422:28036524:-|CDS|ENSG00000121621|unk|FALSE|unique (ssRNA)
RNA: GGGAGUUCUACAGUCCGACGAUCCAGCUCAAUGAUUCUCUUAGCAAAGAACUUCAGCCUAUUGUAUAUACACCAGAAGACUGUAGAAAAGCUUUUCAAAAUCCGUCUACAGUAACCUUAAUGAAACCAUCAUCAUUUACUACACAACAGAGGAUUGAGCAUCA
B19: chr9:83661418:83661519:-|3pUTR|ENSG00000135018|msi1|total|mutant (ssRNA)
RNA: GGGAGUUCUACAGUCCGACGAUCUACCGUUGGGUGACCAGAUUUUGUCCUGCAUCUGUCCAGUUUAUUUGCUUUUUAAACAUCCGCCUAUGGCCGUAAUUUAUGCCGAAUAAAAGCAUUAAAAAGAAGCAAAUCAUUUGCACUCAACAGAGGAUUGAGCAUCA
B20: chr5:132541444:132541810:-|three_prime_utr|ENSG00000113525|control|control|control (ssRNA)
RNA: GGGAGUUCUACAGUCCGACGAUCAAAUUGAUAUACUUUUUUCUUAUUUAACUUAACAUUCUGUAAAAUGUCUGUUAACUUAAUAGUAUUUAUGAAAUGGUUAAGAAUUUGGUAAAUUAGUAUUUAUUUAAUGUUAUGUUGUGUCAACAGAGGAUUGAGCAUCA
B21: chr8:25429562:25429664:-|3pUTR|ENSG00000104756|unk|FALSE|unique (ssRNA)
RNA: GGGAGUUCUACAGUCCGACGAUCAGAAAAGCACUCAUUUAAUAGAUGUAGGGAAACUAGAUAUUGCUGCCUUUUGAAUGGGGUAGGGGGGUUUACCUGGUUUUAUGACCAGGCAUAGUAUCUAUUAUAUUUGCUUUUAAAUAGCAACAGAGGAUUGAGCAUCA
B22: chr11:74334375:74334476:-|3pUTR|ENSG00000165434|msi1|FALSE|unique (ssRNA)
RNA: GGGAGUUCUACAGUCCGACGAUCUUUUUGUUUUAUUUUUAAAAUGUGUAAAACAUCUUUUGUUUUAUAUGCUUUUAAGAAUGUAGAUUGUAAUUUAGGAAAUGGCAUAUAUUCUGCAAAGUGGUAUAAUGUUGUAUAUAUGAACAACAGAGGAUUGAGCAUCA
B23: chr9:83661418:83661519:-|3pUTR|ENSG00000135018|msi1|FALSE|unique (ssRNA)
RNA: B19 RNA with C26U, C27A, C83U, C84A, C93U, C94A, C105U, C106A
B24: chr6:98868534:98874277:-|three_prime_utr|ENSG00000112234|control|control|control (ssRNA)
RNA: GGGAGUUCUACAGUCCGACGAUCAUUAAAAUUAAUGUGCUUUGUUGGGGUUUAAUUUUGGGAUUGGUUUUGGGUUUUGUUUUUAGUUGUUUUAAUGGUAAGAAUUAAGACAUUUGUAGAUUUUAAAGAAAAAUAUGAAAUUGUCAACAGAGGAUUGAGCAUCA

biological target: MSI1 full-length (mouse, UniProt Q61474 1-362); assay: nsRBNS (natural sequence RNA bind-n-seq); RBNS binding buffer (assumed for nsRBNS): 25 mM Tris pH 7.5, 150 mM KCl, 3 mM MgCl2, 0.01% Triton X-100, 500 ug/ml BSA, 20 U/ml SUPERase-In, 4 C; UNK is unkempt and MSI1 is Musashi-1; names of the RNAs are library labels; protein concentration not given here; high values mean tight binding
Sequence (Q61474 whole entry): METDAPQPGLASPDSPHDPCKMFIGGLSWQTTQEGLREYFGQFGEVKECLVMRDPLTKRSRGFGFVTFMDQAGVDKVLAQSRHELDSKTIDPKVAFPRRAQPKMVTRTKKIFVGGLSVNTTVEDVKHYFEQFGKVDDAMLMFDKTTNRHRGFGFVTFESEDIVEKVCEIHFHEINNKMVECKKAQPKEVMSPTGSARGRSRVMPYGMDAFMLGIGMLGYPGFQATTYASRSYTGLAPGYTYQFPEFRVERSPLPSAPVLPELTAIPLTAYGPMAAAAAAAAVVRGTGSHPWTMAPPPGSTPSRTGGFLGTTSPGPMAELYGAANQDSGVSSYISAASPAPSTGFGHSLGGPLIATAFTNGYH

In order of falling binding signal:
1. B3  28.4 enrichment R
2. B23  26.4 enrichment R
3. B10  23.6 enrichment R
4. B24  21.9 enrichment R
5. B6  18.6 enrichment R
6. B13  9.31 enrichment R
7. B11  7.22 enrichment R
8. B7  5.53 enrichment R
9. B22  3.15 enrichment R
10. B4  3.05 enrichment R
11. B20  2.88 enrichment R
12. B12  2.65 enrichment R
13. B21  2.16 enrichment R
14. B9  2.06 enrichment R
15. B18  0.992 enrichment R
16. B17  0.771 enrichment R
17. B8  0.654 enrichment R
18. B1  0.651 enrichment R
19. B16  0.62 enrichment R
20. B14  0.593 enrichment R
21. B15  0.562 enrichment R
22. B5  0.484 enrichment R
23. B2  0.407 enrichment R
24. B19  0.203 enrichment R
